Results published in PubChem BioAssay (Tox21).
Inconclusive results are not listed. Active and inactive are the calls of the source. Unless noted, calls follow the shape of the dose curve; as a rule, active = well fitted curve in the direction sought with a large enough effect in the repeat runs; inconclusive = weak or mixed curves; inactive = no such curve, though single readings can be large; an effect the other way counts as inactive or inconclusive.

Experiments:
[1] = A CellTox Green Cytotoxicity Assay to monitor cytotoxicity in HepG2 cells - 8 hour (AID 1224890); also: nearly all actives have a fitted effect of over 45% in size; also: potency is read from the fitted curve at half-maximal effect
How it was run: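 Fluorescent DNA-binding dye, 600 HepG2 cells/well, 5 h preincubation then compound in DMSO; same plates read at 0–40 h, 37 C.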

[2] = qHTS assay to identify small molecule antagonists of the estrogen receptor alpha (ER-alpha) signaling pathway using the BG1 cell line in the presence of 0.1 nM 17-beta-estradiol - cell viability counter screen (AID 1259241); also: nearly all actives have a fitted effect of over 40% in size
How it was run: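 Estradiol-stimulated (0.1 nM) VM7Luc4E2 cells exposed to compounds 22 hr; viability measured by fluorescence of cleaved CellTiter-Fluor substrate after 30 min.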

[3] = qHTS assay to identify small molecule antagonists of the androgen receptor (AR) signaling pathway using the MDA cell line in the presence of 0.5 nM R1881 - cell viability counter screen (AID 1259242); also: nearly all actives have a fitted effect of over 45% in size
How it was run: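 Human breast carcinoma MDA-kb2 cells, cultured without CO2, receive compounds alongside 0.5 nM (final) R1881 agonist. After 16 hr at 37C, viability is taken as live-cell protease signal.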

[4] = molecular target: Estrogen receptor (Homo sapiens) (UniProt P03372); assay: qHTS assay to identify small molecule antagonists of the estrogen receptor alpha (ER-alpha) signaling pathway using the BG1 cell line in the presence of 0.1 nM 17-beta-estradiol (AID 1259244); also: nearly all actives have a fitted effect of over 50% in size
How it was run: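 Seeding of stripped-serum-adapted VM7Luc4E2 cells, 24 h attachment, compound transfer, then 0.1 nM final 17beta-estradiol; after 22 h incubation, ONE-Glo reagent and luminescence reading.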

[5] = qHTS assay to identify small molecule HDAC inhibitors (AID 1259364);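 also: wild-type HCT-116 cells with endogenous class I/II HDAC activity; top concentration of the series differs between compounds; nearly all actives have a fitted effect of over 45% in size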
How it was run: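 After a 2 hr compound incubation (37C, 5% CO2), HCT-116 cells seeded at 1,500/well the day before received HDAC-Glo reagent; signal read as luminescence after 30 min at room temperature.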

[6] = qHTS assay to identify small molecule antagonists of the sonic hedgehog signaling (Shh) pathway - cell viability counter screen (AID 1259367); also: nearly all actives have a fitted effect of over 55% in size
How it was run: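 Fluorescence read-out (CellTiter-Fluor, 1 hr at 37C) taken after 23 hr compound treatment of 3T3 Gli1-Luc cells stimulated with conditioned medium. Cells were seeded at 2,000 per well and pre-incubated 4 hr.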

[7] = qHTS assay to identify small molecule agonists of the sonic hedgehog signaling (Shh) pathway - cell viability counter screen (AID 1259366); also: nearly all actives have a fitted effect of over 50% in size
How it was run: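 Same-well cytotoxicity read. Gli1-Luc reporter 3T3 cells; compounds 24hr, 37C/5% CO2; CellTiter-Fluor fluorescence.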

[8] = qHTS assay to identify small molecule HDAC inhibitors - cell viability counter screen (AID 1259365); also: series mostly up to about 92 µM; nearly all actives have a fitted effect of over 50% in size
How it was run: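 After overnight seeding at 1,500 cells per well, wild-type HCT-116 cultures took up compounds in DMSO for 2hr at 37 C. Viable cell content came from luminescence with CellTiter-Glo.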

[9] = qHTS assay to identify small molecule phospholipidosis (PLD) inducers (AID 1259344; active = well fitted curve in the direction sought with a large enough effect; an effect the other way counts as inactive or inconclusive)
How it was run: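 Read-out is LipidTOX Red fluorescence (ex 595/em 615) imaged in HepG2 cells after 24 h compound exposure at 37 C, with Hoechst nuclear counterstain (ex 352/em 461) allowing per-cell normalisation.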

Measured: Potency

Estrogen receptor (Homo sapiens), sequence (P03372 whole entry, looked up): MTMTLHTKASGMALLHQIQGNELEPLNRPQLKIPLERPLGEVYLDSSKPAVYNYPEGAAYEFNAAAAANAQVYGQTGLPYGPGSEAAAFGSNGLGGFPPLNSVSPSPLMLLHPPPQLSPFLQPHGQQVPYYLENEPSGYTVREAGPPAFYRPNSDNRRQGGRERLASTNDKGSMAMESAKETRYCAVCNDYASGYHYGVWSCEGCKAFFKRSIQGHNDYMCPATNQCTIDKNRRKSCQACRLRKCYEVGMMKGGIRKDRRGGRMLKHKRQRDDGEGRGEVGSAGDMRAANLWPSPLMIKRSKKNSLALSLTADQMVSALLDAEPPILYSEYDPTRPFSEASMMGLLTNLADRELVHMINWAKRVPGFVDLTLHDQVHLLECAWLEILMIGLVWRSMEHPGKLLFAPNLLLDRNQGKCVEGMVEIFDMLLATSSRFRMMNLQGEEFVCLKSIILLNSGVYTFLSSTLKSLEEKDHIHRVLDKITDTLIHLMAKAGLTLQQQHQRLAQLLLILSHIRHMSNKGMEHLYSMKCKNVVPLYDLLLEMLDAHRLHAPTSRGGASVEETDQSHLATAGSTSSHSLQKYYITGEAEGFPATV

N#Cc1ccc(C2CCCc3cncn32)cc1 (stereo unspecified)
inactive: [1] | [2] | [3] | [4] | [5] | [6]

CCCCCCOC(=O)CCCCC(=O)OCCCCCC
inactive: [1] | [2] | [3] | [4] | [5] | [7] | [6]

C=C1CC[C@H]2C[C@@H]1C2(C)C
inactive: [1] | [2] | [3] | [4] | [8] | [7] | [6]

CO[C@]12C[C@@H](COC(=O)c3cncc(Br)c3)CN(C)[C@@H]1Cc1cn(C)c3cccc2c13
inactive: [2] | [3] | [9] | [5] | [8] | [7] | [6]
active: [1] 26.8 µM

COCCc1ccc(OCC(O)CNC(C)C)cc1 (stereo unspecified)
inactive: [1] | [2] | [3] | [9] | [5] | [8] | [7] | [6]

CCCN(CCC)CCc1cccc2c1CC(=O)N2
inactive: [1] | [2] | [3] | [9] | [5] | [7] | [6]

O=C(O)CCCl
inactive: [1] | [2] | [3] | [4] | [5] | [7] | [6]

CCCC(=O)O[C@]1(C(=O)CO)CC[C@H]2[C@@H]3CCC4=CC(=O)CC[C@]4(C)[C@H]3[C@@H](O)C[C@@]21C
inactive: [1] | [2] | [3] | [9] | [5] | [8] | [7] | [6]

CCC(C)C1CCCCC1=O (stereo unspecified)
inactive: [1] | [2] | [3] | [4] | [8] | [6]

O=C1CCCCCCCCCCCN1
inactive: [1] | [2] | [3] | [4] | [8] | [6]

C[N+](C)(C)CC(O)CC(=O)[O-] (stereo unspecified)
inactive: [1] | [2] | [3] | [9] | [7] | [6]

CCCN1CCCC[C@H]1C(=O)Nc1c(C)cccc1C
inactive: [1] | [2] | [3] | [9] | [5] | [8] | [7] | [6]

O=C1CCCN1C1CCCCC1
inactive: [1] | [2] | [3] | [4] | [8] | [7] | [6]

C1CN(CCOCCN2CCOCC2)CCO1
inactive: [1] | [2] | [3] | [4] | [8] | [7] | [6]

NC(=O)c1cn(Cc2c(F)cccc2F)nn1
inactive: [1] | [2] | [3] | [9] | [5] | [8] | [6]

OC(CCN1CCCCC1)(c1ccccc1)C1CC2C=CC1C2 (stereo unspecified)
inactive: [1] | [2] | [3] | [4] | [8] | [6]
